For three compounds, activity (protection/inhibition) results are on record in PubChem BioAssay AID651871 (Sanford-Burnham Center for Chemical Genomics, 2012).

SMILES strings stand for the structures. Where “and” joins values, the source holds several entries; their conditions need not be identical. Equal entries are not always repeated.

The subject of the experiment is H9c2. Description: cardiomyocyte survival under oxidative or metabolic stress – cell-based, panel, H9c2 and HL-1, ATP luminescence, set 2, SAR follow-up (AID 651871).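 Further: cells exposed to stressor for 2 h before ATP readout; reference of the scale not given here.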 Conditions: H9c2/HL-1 cardiomyocytes, 2-deoxyglucose stress, with 2-deoxyglucose; run 6, at 79 µM (top of the series).
Consider `CCOC(=O)c1cccc(NC(=O)CNC(=O)c2cc(-c3cc(OC)c(OC)c(OC)c3)nc3ccccc23)c1`, for which the activity (protection/inhibition) came to 73.8%. For the compound `COc1ccc2nc(-c3cc(OC)c(OC)c(OC)c3)cc(C(=O)NCC(=O)Nc3ccc(C(C)=O)cc3)c2c1`, the activity (protection/inhibition) stood at 91.5%. The value for `COc1ccc2c(c1OC)C(=O)N1c3ccccc3C(=O)N(Cc3cccc(Cl)c3Cl)C21` (stereo not drawn) was 104% and 66.4% and -6.1%.
